The values below come from PubChem BioAssay (NCI).

Compounds without any hit were thinned out: in the full panel of roughly 83,000, 20% have a hit.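 Method: cells in 96-well plates; compound added at one concentration; 48 h incubation; percent growth measured; values under 10 scored active.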 A number with no mark means an inactive call. The source made the active and inactive calls.

Assay in all cases: NCI-60 one-dose screen, 48 h (100 = growth as untreated, 0 = no growth, -100 = all killed)
One assay has as its system HCT-15 colon. The note with it: 10 µM unless noted.
A further assay relates to HT29 colon. The note with it: 10 µM unless noted.
In the next assay the test system is SNB-75 CNS. The note with it: 10 µM unless noted.
The subject of another assay is SNB-19 CNS. The note with it: 10 µM unless noted.
The test system of the next assay is U251 CNS. The note with it: 10 µM unless noted.
In the next assay the test system is PC-3 prostate. The note with it: 10 µM unless noted.
In the next assay the test system is SK-MEL-5 melanoma. The note with it: 10 µM unless noted.
A further assay concerns UACC-62 melanoma. The note with it: 10 µM unless noted.
Another assay deals with LOX IMVI melanoma. The note with it: 10 µM unless noted.
Another assay has as its system SK-MEL-28 melanoma. The note with it: 10 µM unless noted.
A further assay relates to SK-MEL-2 melanoma. The note with it: 10 µM unless noted.
The test system of a further assay is EKVX NSCLC. The note with it: 10 µM.
For a further assay, the system named is SN12C renal. The note with it: 10 µM unless noted.
The test system of a further assay is UO-31 renal. The note with it: 10 µM unless noted.
The test system of another assay is TK-10 renal. The note with it: 10 µM unless noted.
The test system of the next assay is ACHN renal. The note with it: 10 µM unless noted.
For the next assay, the system named is CCRF-CEM leukemia. The note with it: 10 µM.
The subject of another assay is MOLT-4 leukemia. The note with it: 10 µM unless noted.
A further assay deals with A498 renal. The note with it: 10 µM unless noted.
The subject of a further assay is CAKI-1 renal. The note with it: 10 µM unless noted.

Turning to `Oc1ccc(N=Nc2ccc(N=Nc3ccccc3)cc2)cc1`, the growth in the assay with HCT-15 colon is 40.7%; with HT29 colon, 53.4%; in the assay on SNB-75 CNS, 87.1%; in the assay on SNB-19 CNS, 58.4%; in the assay on U251 CNS it was 51.6%; in the assay on PC-3 prostate it was 43.1%. Besides, the growth in the assay on SK-MEL-5 melanoma is 39.1%; with UACC-62 melanoma, 1.15% (active); in the assay on LOX IMVI melanoma it was 6.08% (active); in the assay on SK-MEL-28 melanoma, 54.4%; with SK-MEL-2 melanoma it was 47.3%; in the assay with EKVX NSCLC it was 39.8%. In addition, the growth in the assay on SN12C renal is 57.1%; with UO-31 renal it was 15.8%; in the assay on TK-10 renal, 48.5%; in the assay on ACHN renal it was 30.8%; in the assay on CCRF-CEM leukemia it was 6.69% (active); in the assay with MOLT-4 leukemia, 4.57% (active).

Turning to `COc1ccccc1Nc1nnc(COc2ccc(CNC(=O)CCCC/C=C/C(C)C)cc2OC)o1`, the growth was 88.3% in the assay with HCT-15 colon; 103% with HT29 colon; 94.5% with SNB-75 CNS; 94.6% in the assay with SNB-19 CNS; 102% in the assay with U251 CNS; 84.4% in the assay with PC-3 prostate. Moreover, the growth in the assay on SK-MEL-5 melanoma was 98%; with UACC-62 melanoma, 81.9%; with LOX IMVI melanoma, 95.6%; in the assay on SK-MEL-28 melanoma, 98.1%; with SK-MEL-2 melanoma, 102%; in the assay with EKVX NSCLC, 85%. The growth with SN12C renal is 105%; with UO-31 renal, 75.2%; in the assay on TK-10 renal, 103%; in the assay with ACHN renal it was 95.7%; with A498 renal, 103%; in the assay with CCRF-CEM leukemia, 92%. Further, the growth in the assay on MOLT-4 leukemia is 76.7%.

For `CCCNC(=O)Oc1ccc(/C(=C(/C)Cc2ccc(OC)cc2)c2ccc(OCCN3CCCC3)cc2)cc1`, the growth with HCT-15 colon is 16.9%; in the assay with HT29 colon, 0.741% (active); in the assay on SNB-75 CNS, 48.2%; in the assay with SNB-19 CNS it was 78.6%; with U251 CNS, 48.6%; in the assay on PC-3 prostate, 56.4%. Further, the growth in the assay on SK-MEL-5 melanoma was 11.7%; in the assay with UACC-62 melanoma, 52.5%; in the assay with LOX IMVI melanoma, 48.4%; in the assay with SK-MEL-28 melanoma, 55.8%; with SK-MEL-2 melanoma, 98.8%; in the assay on EKVX NSCLC, 70.1%. Also, the growth in the assay on SN12C renal is 71.3%; in the assay on UO-31 renal it was 50.3%; in the assay on TK-10 renal, 83.4%; in the assay with ACHN renal, 78.6%; in the assay with CCRF-CEM leukemia, 50.7%; in the assay with MOLT-4 leukemia, 52.8%.

As for `C=CCSc1nnc(COc2ccc3c(C)c(Cc4ccccc4)c(=O)oc3c2C)o1`, the growth was 104% in the assay with HCT-15 colon; 98.3% in the assay on HT29 colon; 89.1% in the assay on SNB-75 CNS; 93.4% with SNB-19 CNS; 99% in the assay with U251 CNS; 93.2% in the assay with PC-3 prostate. Also, the growth in the assay with SK-MEL-5 melanoma was 101%; in the assay on UACC-62 melanoma it was 92.4%; in the assay with LOX IMVI melanoma it was 97.6%; in the assay with SK-MEL-28 melanoma, 117%; in the assay on SK-MEL-2 melanoma it was 95.9%; in the assay with EKVX NSCLC it was 108%. The growth with SN12C renal is 95.2%; in the assay with UO-31 renal, 80%; in the assay on TK-10 renal it was 109%; with ACHN renal it was 97.5%; in the assay on A498 renal it was 110%; with CCRF-CEM leukemia it was 95.1%. Moreover, the growth in the assay on MOLT-4 leukemia was 96%.

Regarding `CC[C@H](Nc1ncnc2nc[nH]c12)c1nc2cccc(NCc3ccc(C(=O)NO)o3)c2c(=O)n1-c1ccccc1`, the growth in the assay on HCT-15 colon was 103%; in the assay on HT29 colon, 91.3%; with SNB-75 CNS, 71.6%; in the assay on SNB-19 CNS, 99.7%; in the assay with U251 CNS, 107%; with PC-3 prostate it was 93.3%. Besides, the growth is 101% in the assay with SK-MEL-5 melanoma; 92.6% with UACC-62 melanoma; 95.4% with LOX IMVI melanoma; 100% in the assay with SK-MEL-28 melanoma; 102% in the assay on SK-MEL-2 melanoma; 110% in the assay with EKVX NSCLC. In addition, the growth in the assay on SN12C renal is 95.2%; with UO-31 renal, 79%; with TK-10 renal, 84.1%; in the assay on ACHN renal, 97.3%; in the assay on A498 renal, 97%; in the assay with CCRF-CEM leukemia, 88.7%. Moreover, in the assay on MOLT-4 leukemia, the growth is 97.8%.

In the case of `Cc1ccc(C(=O)Nc2ccc(CN3CCN(C)CC3)c(C(F)(F)F)c2)cc1C#Cc1cnc(N)c2ccc(F)cc12`, the growth in the assay with HCT-15 colon is -93.4% (active); with HT29 colon it was -85% (active); with SNB-75 CNS it was -70.4% (active); in the assay with SNB-19 CNS, -99.1% (active); in the assay with U251 CNS, -89.2% (active); in the assay on PC-3 prostate it was -82.7% (active). The growth with SK-MEL-5 melanoma was -96% (active); in the assay on UACC-62 melanoma, -83.9% (active); in the assay with LOX IMVI melanoma, -91.4% (active); in the assay with SK-MEL-28 melanoma it was -96.2% (active); with SK-MEL-2 melanoma, -56.2% (active); in the assay with EKVX NSCLC it was -92.2% (active). For the same compound, the growth in the assay with SN12C renal is -90.8% (active); with UO-31 renal it was -97.3% (active); in the assay with TK-10 renal, -84.5% (active); with CAKI-1 renal it was -58% (active); with A498 renal, -69.9% (active); with CCRF-CEM leukemia it was -58.7% (active). Moreover, the growth in the assay with MOLT-4 leukemia was -67.1% (active).

As for `COc1ccc(-c2nc(SCC(C)C)nc(Nc3ccc(C)cc3)c2C#N)cc1`, the growth in the assay on HCT-15 colon was 84.8%; with HT29 colon, 82.9%; in the assay with SNB-75 CNS, 60.6%; in the assay on SNB-19 CNS, 78.4%; in the assay on U251 CNS, 21.2%; with PC-3 prostate, 86.1%. Also, the growth in the assay with SK-MEL-5 melanoma was 86.1%; in the assay on UACC-62 melanoma it was 102%; in the assay on LOX IMVI melanoma, 73.9%; in the assay on SK-MEL-28 melanoma, 94.6%; with SK-MEL-2 melanoma, 107%; in the assay on EKVX NSCLC it was 72.8%. The growth with SN12C renal was 41.3%; in the assay on UO-31 renal, 59.7%; in the assay on TK-10 renal, 43.3%; in the assay on ACHN renal it was 13.6%; in the assay with CCRF-CEM leukemia it was 52.9%; with MOLT-4 leukemia, 81.6%.
